Consider 13 compounds from PubChem BioAssay (NCI).

Common to all, as to test: NCI-60 one-dose screen, 48 h (100 = growth as untreated, 0 = no growth, -100 = all killed)
Conditions in all cases: 10 µM unless noted

Test [1] concerns HCT-15 colon.
The test system of test [2] is HT29 colon.
Test [3] deals with SNB-75 CNS.
Test [4] has as its system SNB-19 CNS.
Test [5] deals with U251 CNS.
Test [6] deals with PC-3 prostate.
Test [7] relates to SK-MEL-5 melanoma.
The test system of test [8] is UACC-62 melanoma.
For test [9], the system named is LOX IMVI melanoma.
The test system of test [10] is SK-MEL-28 melanoma.

This is part of a sample that, as a whole, favours compounds with a hit. Of some 83,000 tested, about 20% had one in any assay.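 A percent growth of 40 corresponds to 60% growth inhibition; 0 means no net growth; -100 means all cells died. Active threshold: below 10.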 Values without a mark were called inactive. Activity calls are given as the source filed them.

As to `COc1ccc(/C=C(/C(=O)N2CCN(Cc3ccccc3)CC2)c2cc(OC)c(OC)c(OC)c2)cc1O`, the growth in test [1] was 59.7%; in test [2], 95.4%; in [3] it was 49.2%; in [4] it was 64.8%; in [5] it was 66.1%; in test [6] it was 34.8%. In addition, the growth in test [7] is 33.3%; in test [8] it was 45%; in test [9], 60.2%; in [10], 76.5%.
For `C[C@H]1[C@H](C)CC[C@]2(C(=O)OCCOCCOCC[P+](c3ccccc3)(c3ccccc3)c3ccccc3)CC[C@]3(C)C(=CC[C@@H]4[C@@]5(C)CC[C@H](OC(=O)C(Cl)Cl)C(C)(C)[C@@H]5CC[C@]43C)[C@H]12`, the growth was 17.1% in test [1]; 3.81% (active) in test [2]; 19.7% in test [3]; 20.4% in test [4]; 11.3% in test [5]; 5.1% (active) in test [6]. Besides, the growth in test [7] is -97.7% (active); in [8], -23.9% (active); in test [9] it was -21.1% (active); in [10] it was 30%.
As to `Cc1ccc(CS/C(=C\c2ccc([N+](=O)[O-])cc2)C(=O)c2ccc(F)cc2)cc1`, the growth in [1] was -6.39% (active); in test [2], -20.1% (active); in [3], 79.8%; in test [4], 34.6%; in [5], -20.4% (active); in test [6], 40.9%. Besides, the growth in test [7] is 62.7%; in test [8], 30.9%; in test [9], -4.93% (active); in test [10] it was 93.5%.
Consider `C#C[C@@]1(O)[C@@H](CO)O[C@@H](n2cnc3c(-c4ccccc4)ncnc32)[C@@H]1O`, for which the growth in test [1] was 98%; in test [2], 101%; in [3], 85.7%; in test [4], 112%; in test [5], 104%; in test [6], 95.5%. The growth in test [7] is 104%; in test [8] it was 108%; in test [9], 94.6%; in test [10], 111%.
On to `CC(=O)O[C@@H]1C[C@]2(C)[C@H]3[C@H](O)C[C@@H]4C5=CC(C)(C)CC[C@]5(C)CC[C@@]4(C)[C@]3(C)CC[C@H]2C(C)(C)[C@H]1O`, for which the growth was 100% in [1]; 97.8% in test [2]; 91.6% in [3]; 104% in test [4]; 97.6% in test [5]; 84.9% in [6]. Further, the growth in test [7] is 114%; in test [8], 97.4%; in test [9], 98.7%; in test [10], 106%.
Turning to `COc1cc(F)c(-c2nc3c(C)cccc3n2Cc2c(F)cccc2F)c(F)c1`, the growth in [1] is 81.9%; in test [2], 70.1%; in test [3], 71.5%; in [4], 91.6%; in test [5], 83.6%; in test [6], 64.2%. The growth in test [7] was 85.6%; in test [8], 64.5%; in test [9], 87.8%; in test [10] it was 98.7%.
`COc1ccc2c(c1)Oc1nc(N)c(C#N)c(N)c1C2Sc1ccc(O)cc1` (stereo not given): the growth is 65.7% in test [1]; 102% in test [2]; 89.7% in test [3]; 106% in [4]; 86.5% in test [5]; 95.9% in test [6]. For the same compound, the growth in test [7] was 90.3%; in test [8], 101%; in [9] it was 87.4%; in test [10] it was 105%.
With `COc1cc(NCC(=O)Nc2cc(Nc3cccc(C(F)(F)F)c3)ncn2)c(Cl)c(OC)c1Cl`, the growth in [1] was 94%; in test [2], 81.7%; in test [3], 83.4%; in [4], 99.9%; in test [5], 92.5%; in [6], 82.2%. In addition, the growth in test [7] was 95.2%; in test [8] it was 75.5%; in test [9], 93.2%; in [10], 105%.
`C=C(C)[C@@H]1CC[C@]2(C(=O)OCCOCCOCC[P+](c3ccccc3)(c3ccccc3)c3ccccc3)CC[C@]3(C)[C@H](CC[C@@H]4[C@@]5(C)CC[C@H](OC(C)=O)C(C)(C)[C@@H]5CC[C@]43C)[C@@H]12`: the growth is -81.3% (active) in test [1]; -88.5% (active) in test [2]; -87.2% (active) in test [3]; -93.6% (active) in test [4]; -95.4% (active) in test [5]; -90.2% (active) in [6]. The growth in test [7] is -98.5% (active); in [8] it was -86.5% (active); in test [9], -93.2% (active); in [10] it was -86.7% (active).
For `COC(=O)c1ccc2c(c1)n(Cc1ccc3ccccc3c1)c[n+]2Cc1ccc2ccccc2c1`, the growth in test [1] was 98.6%; in test [2], 10.1%; in test [3] it was 60.1%; in test [4], 33.1%; in test [5], 32.9%; in test [6] it was 29.6%. For the same compound, the growth in test [7] was 4.24% (active); in test [8] it was -15.9% (active); in [9], 23.9%; in test [10], 21.6%.
Turning to `Cc1cc(O)cc(O)c1N=NC1=NCCS1`, the growth was 102% in test [1]; 95.7% in test [2]; 81.7% in [3]; 107% in test [4]; 105% in test [5]; 107% in [6]. The growth in test [7] was 111%; in test [8], 99.5%; in [9], 97.2%; in test [10] it was 98.5%.
On to `COCCOC(=O)COc1ccc(OC)cc1`, for which the growth is 98.1% in test [1]; 114% in test [2]; 91.8% in test [3]; 97.4% in test [4]; 102% in test [5]; 96.8% in test [6]. For the same compound, the growth in test [7] was 93.8%; in test [8], 96.2%; in [9] it was 102%; in test [10], 109%.
On to `Nc1n[nH]c2cccc(C#Cc3cccc(NC(=O)c4cc(N5CCOCC5)cc(C(F)(F)F)c4)c3)c12`, for which the growth in test [1] was 36.9%; in test [2], 22.6%; in test [3] it was 71.5%; in [4], 83.9%; in test [5] it was 56.3%; in [6] it was 69%. The growth in test [7] is 55.7%; in test [8], 14%; in test [9] it was 18.6%; in test [10], 24.5%.
